The subject of assay [1] is Human papillomavirus type 1a protein E7 (residues 44-93). The assay can be described thus: small molecules binding HPV E7 44-93 – biochemical, small-molecule microarray, residues 44-93, 635 nm fluorescence, primary screen (AID 1108).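 Note: E7 fragment applied at 1 µg/mL in TBST for 1 h at 4 C; score combines spot fluorescence with its signal to noise ratio.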 To be noted: fluorescence 635 nm, higher = more signal.
The nature of assay [2]: hepatitis C replication reporter changes, two-sided – Huh7 cells, luciferase reporter, HCV replication inhibitor project, primary screen (AID 1109).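 Note: huh7 hepatoma cells harbouring a luciferase neomycin HCV replicon reporter; luciferase luminescence as measure of HCV replicon replication; test concentration not given here.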 To be noted: Huh7 HCV replicon luciferase reporter, 48 h; higher = more signal. Background: In a reporter assay the amount or activity of a reporter protein is the signal.
Assay [3] concerns the target Left-right determination factor 2 (Homo sapiens) (UniProt O00292). As to the kind of experiment: small molecules binding LEFTY2 protein – biochemical, small-molecule microarray, 635 nm fluorescence scan, primary screen (AID 1110). To be noted: higher = more signal.
Assay [4] concerns the target Calmodulin-1 (Homo sapiens) (UniProt P0DP23). The assay can be described thus: small molecules binding calmodulin-1 with EGTA – biochemical, small-molecule microarray, Cy5-labelled CALM1, profiling panel (AID 1111).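 Note: labelled calmodulin applied in Tris saline Tween buffer holding calcium plus EGTA and DTT.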 To be noted: Cy5-CALM1 binding fluorescence, higher = more signal.
The target is the same in assay [5]. As to the kind of experiment: small molecules binding Ca-loaded calmodulin-1 – biochemical, small-molecule microarray, Cy5-labelled CALM1, plus calcium, artefact control for SMM control-protein annotation, profiling panel (AID 1112).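 Note: score merges spot fluorescence with signal to noise from triplicate slides.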 To be noted: Cy5-CALM1 binding fluorescence, higher = more signal.
A short description of assay [6]: probe aWnt5a binding to arrayed compounds – biochemical, biotinylated probe, 635/667 nm fluorescence, primary screen (AID 1113).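 Note: score merges 667 nm fluorescence intensity with signal-to-noise per printed feature.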 To be noted: small-molecule microarray, higher = more signal.
Assay [7] can be described thus: probe aShh binding to arrayed compounds – biochemical, biotinylated probe, 635/667 nm fluorescence, primary screen (AID 1114).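 Note: probe is biotin-labelled aShh protein from a stem cell growth factor screen; measures binding of labelled protein to compounds printed on the slide; score merges feature fluorescence at 667 nm with signal-to-noise.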 To be noted: small-molecule microarray, higher = more signal.
A short description of assay [8]: probe aNog binding to arrayed compounds – biochemical, biotinylated probe, 635/667 nm fluorescence, primary screen (AID 1115).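 Note: probe is biotinylated aNog protein used at 0.15 µg/mL for 1 h at 4 C; z-score combines 667 nm fluorescence of each spot with its signal to noise.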 To be noted: small-molecule microarray, higher = more signal.
Assay [9] deals with Torsin-1A-interacting protein 1 (Homo sapiens) (UniProt Q5JTV8). The assay can be described thus: compound microarray binding of lysate hLAP1 – cell lysate, small-molecule microarray, COS7 lysate, 635/667 nm fluorescence, primary screen (AID 1116). To be noted: 635 nm fluorescence, higher = more signal.
Assay [10] has as its target Alpha-bungarotoxin (Bungarus multicinctus) (UniProt P60615). As to the kind of experiment: compounds binding labelled alpha-BTX control protein – biochemical, small-molecule microarray, Alexa647 label, 635/667 nm fluorescence, artefact control for SMM control protein annotation, profiling panel (AID 1117). To be noted: alpha-BTX-A647 binding fluorescence, higher = more signal.

A further assay addresses Albumin (Bos taurus) (UniProt P02769). The assay can be described thus: compounds binding labelled BSA control protein – biochemical, small-molecule microarray, Alexa647 label, 635/667 nm fluorescence, artefact control for SMM control protein annotation, profiling panel (AID 1118).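 Note: score merges 667 nm emission intensity and signal-to-noise per printed compound spot.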 To be noted: BSA-A647 binding, fluorescence 635 nm, higher = more signal.
Assay [11] in a line: probe aXIP binding to arrayed compounds – biochemical, NeuroSMM set, 635/667 nm fluorescence, primary screen (AID 1119).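 Note: probe is the protein aXip251-270 applied at 1 µg/mL to compound-printed slides; binding of probe to printed compounds measured as 667 nm fluorescence plus signal to noise.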 To be noted: small-molecule microarray, higher = more signal, called active from +8 up or from −8 down.
A short description of assay [12]: probe aNOTCH3 binding on compound microarray – biochemical, small-molecule microarray, 635/667 nm fluorescence, primary screen (AID 1120).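 Note: probe is a biotin-tagged antibody raised against NOTCH3 rather than NOTCH3 protein; score merges spot fluorescence near 667 nm with spot signal to noise.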 To be noted: higher = more signal.
Assay [13] can be described thus: probe aNOTCH2 binding on compound microarray – biochemical, small-molecule microarray, 635/667 nm fluorescence, primary screen (AID 1121).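 Note: score merges feature fluorescence read at 667 nm with its signal to noise.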 To be noted: higher = more signal.
Assay [14] deals with Carbonic anhydrase 2 (Homo sapiens) (UniProt P00918). The assay can be described thus: compounds binding carbonic anhydrase 2 – biochemical, small-molecule microarray, Alexa647-labelled CAII, profiling panel (AID 1122). To be noted: CAII-A647 binding fluorescence, higher = more signal.
Assay [15] in a line: COS7 lysate on small-molecule microarray, probe aHis, 635 nm (AID 1123).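 Note: z-score combines 667nm fluorescence intensity with signal-to-noise per printed compound spot.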 To be noted: COS7 cell lysate, fluorescence, higher = more signal.
Assay [16] can be described thus: probe aLAP1 signal on lysate-treated microarray – cell lysate, small-molecule microarray, COS7 lysate, primary screen (AID 1124).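 Note: lysate comes from COS7 cells expressing LAP1 and is applied at 0.3 µg/mL; score merges spot fluorescence near 667 nm with signal-to-noise over triplicate slides.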 To be noted: probe aLAP1, fluorescence, higher = more signal.
The test system of a further assay is Sam68 (KHDRBS1). The assay can be described thus: compounds binding KHDRBS1 protein – biochemical, small-molecule microarray, 635 nm fluorescence, primary screen (AID 1125).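 Note: score merges 667 nm channel intensity with signal to noise over triplicate slides.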 To be noted: higher = more signal.
In assay [17] the test system is Chordin-like protein 2 (CHRDL2). The assay can be described thus: compounds binding chordin-like 2 – biochemical, small-molecule microarray, 635 nm fluorescence, primary screen (AID 1126).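 Note: printed compound slides probed with Chrdl2 protein at 4 µg/mL for 1 h at 4 C; score merges 667 nm emission intensity with signal to noise over three replicate slides.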 To be noted: fluorescence 635 nm, higher = more signal.
Assay [18] deals with Concanavalin-A (Canavalia ensiformis) (UniProt P02866). As to the kind of experiment: compounds binding concanavalin A lectin – biochemical, small-molecule microarray, Alexa647 label, 635 nm, artefact control for SMM control protein annotation, primary screen (AID 1127).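 Note: z combines 667 nm emission intensity with signal-to-noise across three replicate slides.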 To be noted: ConA-A647 binding fluorescence, higher = more signal.

The source made the active and inactive calls.

Sequence of Albumin (Bos taurus) (P02769 whole entry, looked up): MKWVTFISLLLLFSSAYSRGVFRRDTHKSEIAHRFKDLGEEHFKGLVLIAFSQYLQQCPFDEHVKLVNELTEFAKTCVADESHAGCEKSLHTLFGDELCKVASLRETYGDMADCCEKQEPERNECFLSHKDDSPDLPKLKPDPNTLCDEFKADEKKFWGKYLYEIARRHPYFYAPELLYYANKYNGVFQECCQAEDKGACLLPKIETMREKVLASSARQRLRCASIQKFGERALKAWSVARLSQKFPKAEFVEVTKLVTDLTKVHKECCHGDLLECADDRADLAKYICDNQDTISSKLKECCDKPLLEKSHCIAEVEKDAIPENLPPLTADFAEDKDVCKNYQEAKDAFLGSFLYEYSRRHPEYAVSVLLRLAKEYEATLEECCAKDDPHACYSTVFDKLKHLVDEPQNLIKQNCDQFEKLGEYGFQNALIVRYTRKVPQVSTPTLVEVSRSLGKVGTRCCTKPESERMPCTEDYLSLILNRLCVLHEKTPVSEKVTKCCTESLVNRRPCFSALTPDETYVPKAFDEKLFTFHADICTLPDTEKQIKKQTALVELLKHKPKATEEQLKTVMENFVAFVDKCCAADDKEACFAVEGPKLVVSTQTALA
Sequence of Torsin-1A-interacting protein 1 (Homo sapiens) (Q5JTV8 whole entry, looked up): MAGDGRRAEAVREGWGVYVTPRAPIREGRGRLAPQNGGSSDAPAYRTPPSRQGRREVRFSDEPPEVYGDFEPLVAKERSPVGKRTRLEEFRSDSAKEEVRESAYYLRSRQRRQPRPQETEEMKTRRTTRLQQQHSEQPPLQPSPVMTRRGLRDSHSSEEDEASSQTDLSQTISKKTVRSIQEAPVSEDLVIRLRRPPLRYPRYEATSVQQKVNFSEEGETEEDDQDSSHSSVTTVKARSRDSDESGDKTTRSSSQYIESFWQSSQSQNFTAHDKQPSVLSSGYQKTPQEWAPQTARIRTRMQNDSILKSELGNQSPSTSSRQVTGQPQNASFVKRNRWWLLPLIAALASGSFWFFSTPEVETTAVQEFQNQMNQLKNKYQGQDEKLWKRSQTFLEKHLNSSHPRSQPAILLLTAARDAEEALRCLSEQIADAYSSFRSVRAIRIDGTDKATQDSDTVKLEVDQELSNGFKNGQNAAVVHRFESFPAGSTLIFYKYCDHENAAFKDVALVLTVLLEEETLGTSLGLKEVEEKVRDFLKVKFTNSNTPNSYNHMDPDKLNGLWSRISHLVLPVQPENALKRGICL
Sequence of Alpha-bungarotoxin (Bungarus multicinctus) (P60615 whole entry, looked up): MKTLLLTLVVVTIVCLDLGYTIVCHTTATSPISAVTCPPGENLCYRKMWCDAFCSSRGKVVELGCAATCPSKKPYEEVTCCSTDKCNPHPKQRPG
Sequence of Left-right determination factor 2 (Homo sapiens) (O00292 whole entry, looked up): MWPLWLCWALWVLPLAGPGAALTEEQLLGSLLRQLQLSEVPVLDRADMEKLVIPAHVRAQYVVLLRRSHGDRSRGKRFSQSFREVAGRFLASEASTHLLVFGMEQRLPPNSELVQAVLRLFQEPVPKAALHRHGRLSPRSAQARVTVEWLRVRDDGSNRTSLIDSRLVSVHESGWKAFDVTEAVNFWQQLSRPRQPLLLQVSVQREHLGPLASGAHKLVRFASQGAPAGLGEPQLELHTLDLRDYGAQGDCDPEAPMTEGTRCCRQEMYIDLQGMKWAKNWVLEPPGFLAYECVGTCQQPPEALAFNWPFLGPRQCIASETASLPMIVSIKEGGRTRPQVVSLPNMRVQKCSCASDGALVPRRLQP
Sequence of Concanavalin-A (Canavalia ensiformis) (P02866 whole entry, looked up): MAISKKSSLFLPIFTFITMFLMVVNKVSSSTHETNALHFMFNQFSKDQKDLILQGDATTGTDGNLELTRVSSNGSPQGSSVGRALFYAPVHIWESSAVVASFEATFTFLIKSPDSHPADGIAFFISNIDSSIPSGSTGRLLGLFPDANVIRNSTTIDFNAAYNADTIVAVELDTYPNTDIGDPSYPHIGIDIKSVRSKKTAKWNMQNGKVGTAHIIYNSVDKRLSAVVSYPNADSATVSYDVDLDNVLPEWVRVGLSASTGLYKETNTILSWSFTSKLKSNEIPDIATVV

Regarding `C=CC(=C)C1=CCO[C@@H]1[C@H]1CCCN1S(=O)(=O)c1ccccc1[N+](=O)[O-]`, the composite z-score in assay [1] is -0.0291; in assay [3], 0.867; in assay [4], 0.397; in [5], -0.112; in [6], -0.101; in assay [7], -0.0626. Moreover, the composite z-score in [8] is -0.175; in assay [9], 0.169; in [10], 0.537; with Albumin (Bos taurus) it was 0.656; in assay [12], 0.117; in assay [13] it was -0.0926. The composite z-score in [14] was 0.481; in assay [15], 0.158; in assay [16], -0.262; in the assay with Sam68 (KHDRBS1) it was 0.471; in assay [17], 1.04; in assay [18], 1.1. Moreover, the z-score in [2] was -1.4. For the same molecule, in [11], the composite Z-score is 0.0499 (inactive).

For `CC(C)c1ccc(NN2C(C(O)c3ccc(N(C)C)cc3)C=CC3C(=O)N(c4ccccc4)C(=O)C32)cc1` (stereo not given), the composite z-score was determined as 1.42 in [1]; 0.0148 in assay [3]; 1.44 in assay [4]; 0.176 in assay [5]; 0.0317 in assay [6]; 0.13 in assay [7]. In addition, the composite z-score in [8] amounted to 0.842; in assay [9] it was 0.488; in assay [10] it was 1.73; with Albumin (Bos taurus), 0.961; in assay [12], 0.432; in assay [13], 0.0147. Also, the composite z-score in [14] was 0.393; in assay [15], 2.76; in assay [16] it was -0.161; in the assay with Sam68 (KHDRBS1), 1.29; in assay [17] it was -0.0118; in [18] it was 1.16. This molecule showed a z-score in [2] of 1.61. Moreover, in assay [11], the composite Z-score was -0.343 (inactive).

Take `O=C1OCCC/C=C\[C@H]2OC34C=CCN(Cn5nnc6ccccc65)C(=O)[C@H]3N(CCCCCO)C(=O)[C@@H]4C12` (stereo not given in full): the composite z-score in [1] is -0.921; in assay [3] it was -1.5; in [4] it was -0.709; in assay [5], -0.388; in [6] it was -0.175; in [7] it was -0.0035. Further, the composite z-score in assay [8] was -0.0894; in assay [9] it was -0.118; in assay [10], -0.697; with Albumin (Bos taurus), 0.743; in assay [12], -0.267; in assay [13] it was -0.14. The composite z-score is 0.881 in assay [14]; 0.0505 in [15]; -0.477 in assay [16]; -0.445 in the assay on Sam68 (KHDRBS1); -0.977 in assay [17]; -0.702 in assay [18]. Further, the z-score in assay [2] came out at 0.0311. Further, in [11], the composite Z-score was -0.263 (inactive).

With `CCCCC=C[C@@H](NC(=O)c1ccc(C(=O)OC)cc1)c1ccccc1`, the composite z-score in [1] was 1.1; in assay [3], 0.107; in [4], 0.168; in [5], -0.128; in assay [6], -0.15; in [7] it was 0.0711. The composite z-score in assay [8] is 0.122; in [9], 0.0279; in [10] it was 0.926; in the assay with Albumin (Bos taurus), 0.924; in [12], 0.313; in assay [13] it was -0.171. The composite z-score in [14] is 0.235; in assay [15] it was 1.81; in [16] it was 0.327; in the assay with Sam68 (KHDRBS1) it was 1.15; in assay [17] it was -0.14; in assay [18], 0.887. Also, the z-score in assay [2] is -1.36. Moreover, the composite Z-score in assay [11] was -0.213 (inactive).

On to `CC(C)N1C(=O)[C@@]2(c3ccc([N+](=O)[O-])cc3)CC(=O)N(CC34CC5CC(CC(C5)C3)C4)[C@@H]2c2ccc(CO)cc21`, for which the composite z-score in [1] was -1.28; in [3], -1.36; in assay [4] it was -0.251; in assay [5] it was 0.134; in [6], -0.316; in [7], -0.208. The composite z-score was 0.705 in [8]; -0.742 in assay [9]; -0.12 in assay [10]; -0.747 with Albumin (Bos taurus); 0.49 in [12]; -0.237 in assay [13]. Moreover, the composite z-score in assay [14] was -0.531; in assay [15] it was 0.773; in [16], 0.632; in the assay with Sam68 (KHDRBS1) it was -0.507; in assay [17] it was -1.27; in assay [18] it was 0.134. Further, in [2], the z-score was -1.21. In [11], the composite Z-score is -0.0775 (inactive).

In the case of `CC(=CC1CCCCC1)[C@@H](NC(=O)c1ccc(C(F)(F)F)cc1)c1ccc(-c2ccccc2)cc1`, the composite z-score in assay [1] is -0.778; in assay [3] it was -0.886; in [4], 0.605; in [5] it was 0.636; in [6], -0.0735; in assay [7], 0.151. Further, the composite z-score in assay [8] was 0.506; in assay [9] it was -0.204; in assay [10], 0.48; in the assay with Albumin (Bos taurus), 0.938; in [12] it was -0.0311; in [13], 0.0181. The composite z-score was -0.0824 in [14]; -0.261 in assay [15]; -0.223 in assay [16]; -0.946 in the assay on Sam68 (KHDRBS1); -0.371 in assay [17]; -0.0536 in assay [18]. The z-score in assay [2] was -1.04. In addition, the composite Z-score in assay [11] was -0.193 (inactive).

The record behind these values is PubChem BioAssay.
